From PubChem
Shown are actives, neighbours in structure and some others; about 19% of the full set was active somewhere.
TDP1 inh = qHTS Assay for Inhibitors of Tyrosyl-DNA Phosphodiesterase (TDP1). Potency, µM (top dose mostly 130 µM), for the others: at the top dose activity change, negative = inhibition, hits mostly inhibitors. Tyrosyl-DNA phosphodiesterase 1 (Homo sapiens), Q9NUW8. recombinant TDP1, AlphaScreen DNA substrate cleavage. 350,000 tested, 0.28% active. AID 485290, 2010; note: potency is the fitted concentration of half-maximal effect; % is set by controls: 0 for no effect and ±100 for the full control effect; nearly all actives have a fitted effect of over 40% in size
Target sequence (Q9NUW8 whole entry, looked up): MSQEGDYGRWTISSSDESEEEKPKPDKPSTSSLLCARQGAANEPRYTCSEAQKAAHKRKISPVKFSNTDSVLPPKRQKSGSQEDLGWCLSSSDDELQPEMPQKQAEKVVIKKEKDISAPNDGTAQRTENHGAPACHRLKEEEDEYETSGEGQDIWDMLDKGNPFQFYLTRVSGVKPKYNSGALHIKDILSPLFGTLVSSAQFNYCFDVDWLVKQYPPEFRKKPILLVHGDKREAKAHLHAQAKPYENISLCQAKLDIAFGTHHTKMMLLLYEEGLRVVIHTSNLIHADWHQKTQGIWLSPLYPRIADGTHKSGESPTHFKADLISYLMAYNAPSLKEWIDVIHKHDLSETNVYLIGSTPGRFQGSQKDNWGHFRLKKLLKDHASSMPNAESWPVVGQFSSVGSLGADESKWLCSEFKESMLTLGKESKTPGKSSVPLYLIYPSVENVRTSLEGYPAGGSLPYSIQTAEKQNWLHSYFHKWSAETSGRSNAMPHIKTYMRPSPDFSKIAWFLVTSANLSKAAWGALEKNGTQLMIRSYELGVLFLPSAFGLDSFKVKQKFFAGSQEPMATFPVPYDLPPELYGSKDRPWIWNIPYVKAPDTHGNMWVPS
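AlphaScreen read-out: signal falls as enzyme removes the 3' tyrosine-FITC from a 5'-biotinylated DNA oligo (15 nM, 5 min, RT). Enzyme was E. coli-made recombinant Tdp1 at 1 nM, exposed to compound for 15 min beforehand; beads 10 ug/ml, 10 min.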
IL1B secr inh = qHTS for Inhibitors of Inflammasome Signaling: IL-1-beta AlphaLISA Primary Screen. THP-1 LPS/ATP IL-1B secretion, AlphaLISA, 16 h; hits give low values. activity change, % at 57.5 µM. 360,000 tested, 4.7% active. AID 743279, 2014; in the data active = activity change below about -50%; inconclusive = mostly about -30% to -49%; note: % is set by controls: 0 for no effect and ±100 for the full control effect
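Secreted IL-1B measured by AlphaLISA bead assay after 16 h compound exposure of THP-1 cells; compounds (final up to 57.5 uM) added 1 h before LPS (250 ng/mL) and ATP (1.25 mM) stimulation; lower signal means less secretion.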
DT40 TDP1 no CPT = qHTS for Inhibitors of human tyrosyl-DNA phosphodiesterase 1 (TDP1): qHTS in cells in absence of CPT. Potency, µM (series often up to 46.2 µM), for inactives: at the highest dose activity change, negative = growth inhibition, actives largely listed as inhibitors. AID 686978, 2013. DT40 Tdp1-/- hTDP1 cells, no CPT, ATP luminescence, 48 h. 420,000 tested, 15% active; note: potency is the fitted concentration of half-maximal effect; % is set by controls: 0 for no effect and ±100 for the full control effect; nearly all actives have a fitted effect of over 55% in size
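Cells were dispensed at 400 per well, compounds added by pin tool, plates incubated ≥48 hr at 37 °C, then CellTiter-Glo added for 30 min at room temperature before luminescence reading. Line: DT40 Tdp1-/- complemented with hTDP1; camptothecin omitted.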
HepG2 viability = qHTS for Inhibitors of TGF-b: Cytotox Counterscreen; 410,000 tested, 0.76% active; HepG2 CAGA-GFP viability, ATP luminescence, 18 h; AID 588856, 2011; Potency, µM (doses to about 46.1 µM), for inactives: at the top dose activity change, negative = cytotoxicity, actives largely listed as cytotoxic; note: potency is the fitted concentration of half-maximal effect
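CellTiter-Glo luminescence gave cytotoxicity after 18 hours at 37 degrees C. The cells were HepG2 CAGA-GFP in 1% FBS DMEM, stimulated with 500 pg/mL TGF-beta after compound addition. %Activity was normalised to no-cell wells (complete cell-killing) and DMSO (no toxicity), and curves were fitted and classified.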
TGFb inhibitor = qHTS for Inhibitors of TGF-b. AID 588855, 2011. 410,000 tested, 1.2% active. HepG2 CAGA-GFP TGF-b/SMAD3 reporter, GFP fluorescence, 18 h; TGF-beta stimulated, 500 pg/mL final. Potency, µM (titrated, usually from 46.1 µM), for inactives: at the top dose activity, negative = inhibition, hits mostly inhibitors; note: potency is the fitted concentration of half-maximal effect; % is set by controls: 0 for no effect and ±100 for the full control effect; nearly all actives have a fitted effect of over 65% in size
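TGF-beta reporter screen: HEPG2 CAGA-GFP, 1% FBS, 500 pg/mL TGF-beta final, 18 h; per-cell GFP summed per well; curves fitted and categorized by class.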
TDP1 cell CPT = qHTS for Inhibitors of human tyrosyl-DNA phosphodiesterase 1 (TDP1): qHTS in cells in presence of CPT; chicken DT40 Tdp1-/-;hTDP1 cells + 20 nM CPT, ATP luminescence, 48 h; Potency, µM (titrated, usually from 46.2 µM), for inactives: top-dose activity change, negative = growth inhibition, most hits filed as inhibitors; 420,000 tested, 12% active; AID 686979, 2013; note: potency is the fitted concentration of half-maximal effect; % is set by controls: 0 for no effect and ±100 for the full control effect; nearly all actives have a fitted effect of over 55% in size
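Chicken DT40 Tdp1-/- cells complemented with human TDP1, 400 cells/well, exposed to compounds plus 20 nM camptothecin for at least 48 h at 37 C; viability read as ATP content by CellTiter-Glo luminescence.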
* = called active by the depositor; i = inactive; ? = inconclusive; · = not tested or not shown; [ ] = another dose, or the depositor's remark. Unless noted, calls come from the whole dose curve; as a rule, active = well fitted curve in the direction sought with a large enough effect; inconclusive = small, poorly fitted or top-dose-only effect, or another doubt; inactive = no such curve, though single readings can be large; an effect the other way counts as inactive or inconclusive.

SMILES | TDP1 inh | IL1B secr inh | DT40 TDP1 no CPT | HepG2 viability | TGFb inhibitor | TDP1 cell CPT
COc1ccc(C(CC(=O)Nc2cc(Cl)c(OC)cc2OC)N2Cc3ccccc3C2=O)cc1 (stereo not drawn) | 0.0% | · | ? | -11.5% | -10.2% | ?
CCOC(=O)CSc1nc2ccc(NC(=O)c3ccc(F)cc3)cc2s1 | 2.6% | · | -27.1% | -26.2% | ? | -3.2%
O=C1CCC/C=C\C[C@@H](CC(=O)N(CCO)Cc2ccccc2)C(=O)N[C@H](c2ccccc2)CO1 | 0.2% | -6.2 | -27.9% | -1.7% | -16.3% | -1.6%
CC(C)(C)c1ccc(C(=O)NCC(c2cccs2)S(=O)(=O)c2cccs2)cc1 (stereo not drawn) | 0.0% | · | ? | -16.1% | -6.7% | ?
COc1ccc(Cl)cc1NC(=O)CN(C)C(=O)c1sc2ccccc2c1Cl | 0.3% | -6.1 | ? | -10.3% | -18.2% | 16.4µM*
Cc1n[nH]c(C)c1S(=O)(=O)N1CCCC(C(=O)NC2CCCc3ccccc32)C1 (stereo not drawn) | 4.9% | 5.6 | 18.4µM* | -1.5% | -18.1% | 20.6µM*
CCNS(=O)(=O)c1ccc(OC)c(C(=O)NC2CCCCC2)c1 | 0.0% | 23.1 | -6.9% | -2.4% | 6.1% | -3.5%
COc1ccccc1-c1ccnc(-n2ncc(C(=O)N[C@H]3CCCCNC3=O)c2C2CC2)n1 | · | · | 20.6µM* | · | · | ?
O=C(COc1ccc(Br)cc1CO)N1CCCc2ccccc21 | -0.3% | -10.9 | 25.9µM* | -15.7% | 8.4% | -5.5%
O=C(c1ccccc1C(=O)N1CCN(c2ccc(F)cc2)CC1)N1CCN(c2ccc(F)cc2)CC1 | 4.3% | -3.8 | 9.2µM* | -1.2% | ? | ?
COc1ccc(CCC(=O)NCc2ccc3c(c2)CCN3C(=O)c2ccc(C)cc2)cc1 | 1.5% | · | 20.6µM* | -2.1% | -1.4% | ?
Oc1cccc(C(O)CNCc2ccc(OCc3ccc(Cl)cc3Cl)cc2)c1 (stereo not drawn) | 5.5% | -90.6* | 14.6µM* | -166.5% | ? | ?
COc1ccc(CNC(=O)CCCn2c(=O)c3cccn3c3ccc(F)cc32)cc1OC | · | · | 18.4µM* | -20.8% | 0.0% | 18.4µM*
COc1ccc(NC(C)=O)cc1S(=O)(=O)N1CCn2cccc2C1C (stereo not drawn) | 4.7% | -8.5 | 6.8% | -4.9% | -6.6% | -5.7%
Cc1[nH]nc2c1C(c1ccoc1)C(C#N)=C(N)O2 (stereo not drawn) | 6.2% | ? | -0.5% | -22.3% | -12.4% | 9.9%
CSc1nc(NC2CCCC2)c([N+](=O)[O-])c(NC2CCCC2)n1 | 11.5% | · | -5.3% | · | · | 2.8%
O=[N+]([O-])c1cccnc1N1CCC(c2cc(-c3ccc(Cl)cc3Cl)n[nH]2)CC1 | 10.7% | 0.0 | 20.6µM* | -96.4% | -14.9% | 18.4µM*
Cc1ccc2nc3[nH]c(=O)[nH]c(=O)c3c(N)c2c1 | · | -6.4 | 8.2µM* | -0.9% | 3.8% | ?
O=C(O)[C@H](O)[C@@H](O)[C@H](O[C@@H]1O[C@H](CO)[C@H](O)[C@H](O)[C@H]1O)[C@H](O)CO | · | · | 2.8%[21.1 µM] | · | · | -0.7%[21.1 µM]
COc1ccc(-c2csc(NC(=O)CN3C(=O)C4CCCCC4C3=O)n2)cc1OC (stereo not drawn) | 6.4% | i | -27.7% | 0.0% | -11.6% | -1.2%
Clc1nnc(NC2CCCCC2)c(Cl)c1Cl | · | 27.5 | ? | 0.9% | -0.7% | 0.4%
O=C(CSc1nnc(COc2ccccc2)n1-c1ccccc1)c1cccs1 | 4.4% | ? | 20.6µM* | -69.0% | ? | 18.4µM*
COC(=O)c1ccccc1S(=O)(=O)N1CCn2cccc2C1C (stereo not drawn) | 7.7% | -78.3* | -7.3% | 19.9% | -3.8% | -13.7%
COc1ccc(OCC(O)Cn2c(NCCO)nc3c2c(=O)n(C)c(=O)n3C)cc1 (stereo not drawn) | · | · | 10.3µM* | -6.9% | -7.2% | 9.2µM*
O=C(CSc1ncccn1)N1CCCCCC1 | -1.2% | 7.6 | 14.7% | -0.7% | 12.0% | -0.9%
SMILES | TDP1 inh | IL1B secr inh | DT40 TDP1 no CPT | HepG2 viability | TGFb inhibitor | TDP1 cell CPT
CCCCCc1ccc(-c2cn(Cc3ccc(C(=O)c4ccccc4)cc3)nn2)cc1 | · | 3.7 | 4.11µM* | 6.4% | ? | 3.26µM*
CCCCn1c(-c2nonc2N)nc2ccccc21 | -9.8% | 35.0 | ? | -21.8% | -2.7% | ?
Cc1cc(C(=O)CSc2nc3ccccc3c(=O)[nH]2)c(C)n1C | 8.4% | -17.4 | 6.51µM* | -0.2% | -2.6% | ?
CC(=O)C[C@H](O)CC(=O)[C@@H]1OC(=O)CCCCCCCCc2ccccc21 | 0.4% | -14.3 | -21.3% | 2.6% | -29.4% | ?
O=C1c2ccccc2C(=O)N1c1cccc2cnccc12 | 1.3% | · | · | · | · | ·
Cc1cc(-c2ccnc(-n3ncc(C(=O)NCC4CCCO4)c3C3CC3)n2)c(C)s1 (stereo not drawn) | · | · | ? | · | · | -2.0%[9.04 µM]
COc1ccc([C@H]2CC(=O)C=C(c3cccc(Cl)c3)C2)cc1 | -5.2% | -27.9 | ? | -19.6% | ? | ?
COc1cc2c(NC3CCN(C(C)C)CC3)nc(N3CCCN(C)CC3)nc2cc1OCCOCCN1CCCC1 | · | · | 14.1µM* | -2.5% | ? | 10µM*
Cc1ccc2nc(SC(C(=O)c3ccccc3)c3ccccc3)nc(C)c2c1 (stereo not drawn) | -1.1% | 31.4 | 14.6µM* | -9.4% | -14.1% | ?
O=C(Nc1ccc(Br)cc1F)C(NS(=O)(=O)c1cccc2nsnc12)c1ccccc1 (stereo not drawn) | 4.7% | · | -7.8% | -8.7% | -29.5% | -8.8%
CCOC(=O)c1sc(NC(=O)c2cc(CC)on2)c(C(=O)OCC)c1C | 0.9% | · | -1.0% | -3.7% | 28.6% | ?
O=C(CC1SC2=NCCN2C1=O)Nc1ccc(Br)cc1 (stereo not drawn) | 1.6%[56.1 µM] | -1.1 | -2.0% | -13.3% | 16.9% | -2.4%
Cn1c(=O)cc(SCC(=O)N2CCN(c3ccccc3)CC2)c2ccccc21 | 0.0% | -9.6 | ? | -1.4% | 47.2% | 16.4µM*
C[C@H](CO)N1C[C@H](C)[C@@H](CN(C)Cc2ccncc2)Oc2c(NS(=O)(=O)c3ccccc3)cccc2C1=O | -0.4% | -3.4 | -23.7% | -2.0% | -3.6% | -0.7%
O=C(Oc1c(-c2ccccc2)oc2ccccc2c1=O)c1ccccc1 | -1.0% | 0.0 | 10.3µM* | -12.9% | ? | ?
